High-throughput results as filed in PubChem BioAssay.
D3 ag: qHTS of D3 Dopamine Receptor Agonist: qHTS | 0.58% of 410,000 active | D3R DiscoveRx beta-arrestin cells, luminescence, 90 min | D(3) dopamine receptor (Homo sapiens), P35462 | max activation, % | AID 652048, 2013; in the data active = max activation above about 30%; also: 0% is about no effect
Target sequence (P35462 whole entry, looked up): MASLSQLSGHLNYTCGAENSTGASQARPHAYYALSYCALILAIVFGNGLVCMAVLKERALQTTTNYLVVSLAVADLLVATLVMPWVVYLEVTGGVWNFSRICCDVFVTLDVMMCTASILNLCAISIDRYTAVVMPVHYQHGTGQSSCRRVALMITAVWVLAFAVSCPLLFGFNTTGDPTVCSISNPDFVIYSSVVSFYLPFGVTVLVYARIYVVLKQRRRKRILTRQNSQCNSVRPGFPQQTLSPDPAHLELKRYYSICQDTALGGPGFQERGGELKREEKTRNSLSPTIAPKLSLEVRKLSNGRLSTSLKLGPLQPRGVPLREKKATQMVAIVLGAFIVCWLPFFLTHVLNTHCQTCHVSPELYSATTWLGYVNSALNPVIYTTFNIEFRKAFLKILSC
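Agonist mode: compounds and dopamine controls were applied to plated cells for 90 min at 37 degrees C after an overnight attachment at 1500 cells/well. Luminescent read-out followed 30 - 60 minutes at room temperature with DiscoveRx detection reagent.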
D3 antag: qHTS of D3 Dopamine Receptor Antagonist: qHTS; D3R cells, DiscoveRx beta-arrestin luminescence, antagonist mode; active compounds read low; max response, negative = inhibition, %; 2.5% of 360,000 active; in the data active = max response below about -50%; inconclusive = no clear call, values can overlap the other calls; also: % is scaled to controls: 0 for no effect and ±100 for the full control effect
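Cells plated overnight at 1500 cells/well, then exposed to library compounds with dopamine controls for 90 minutes at 37 degrees C. DiscoveRx reagent added for 30–60 minutes at room temperature; luminescence read, quantitative HTS format.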
IL1B secr inh: qHTS for Inhibitors of Inflammasome Signaling: IL-1-beta AlphaLISA Primary Screen | THP-1 LPS/ATP IL-1B secretion, AlphaLISA, 16 h; active compounds read low | activity change, % at 57.5 µM | 4.7% of 360,000 active; in the data active = activity change below about -50%; inconclusive = mostly about -30% to -49%; also: % is scaled to controls: 0 for no effect and ±100 for the full control effect
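THP-1 cells pretreated 1 hr with compounds (up to 57.5 uM final), then stimulated with LPS (250 ng/mL final) plus ATP (1.25 mM final); secreted IL-1B measured by AlphaLISA after 16 hr, decreased signal indicating inhibition.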
DT40 TDP1 no CPT: qHTS for Inhibitors of human tyrosyl-DNA phosphodiesterase 1 (TDP1): qHTS in cells in absence of CPT; Potency, µM (series often up to 46.2 µM), for the others: at the highest dose activity change, negative = growth inhibition, actives largely listed as inhibitors; DT40 Tdp1-/- hTDP1 cells, no CPT, ATP luminescence, 48 h; 15% of 420,000 active; also: potency is read from the fitted curve at half-maximal effect; % is scaled to controls: 0 for no effect and ±100 for the full control effect; nearly all actives have a fitted effect of over 55% in size
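Growth of hTDP1-complemented DT40 Tdp1-knockout cells is measured by ATP luminescence after at least 48 hr compound exposure at 37 °C, with DMSO substituting for the 20 nM CPT used in the parallel screen.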
DT40 TDP1 CPT: qHTS for Inhibitors of human tyrosyl-DNA phosphodiesterase 1 (TDP1): qHTS in cells in presence of CPT; chicken DT40 Tdp1-/-;hTDP1 cells + 20 nM CPT, ATP luminescence, 48 h; Potency, µM (series often up to 46.2 µM), for inactives: at the highest dose activity change, negative = growth inhibition, usual class: inhibitors; 12% of 420,000 active; AID 686979, 2013; also: potency is read from the fitted curve at half-maximal effect; % is scaled to controls: 0 for no effect and ±100 for the full control effect; nearly all actives have a fitted effect of over 55% in size
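Chicken DT40 Tdp1-/- cells complemented with human TDP1, 400 cells/well, exposed to compounds plus 20 nM camptothecin for at least 48 h at 37 C; viability read as ATP content by CellTiter-Glo luminescence.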
ClpP mod: qHTS Assay for Activators of ClpP | Potency, µM (doses to about 57.5 µM), without a hit: at the highest dose activity change, negative = active | ATP-dependent Clp protease proteolytic subunit (Bacillus subtilis (strain 168)), P80244 | 1.9% of 340,000 active | purified B. subtilis ClpP, FRET peptide cleavage, 20 min; active = well fitted falling curve with a large enough effect; inconclusive = small, poorly fitted or top-dose-only effect; inactive = no such curve, though single readings can be large or run the other way; also: potency is read from the fitted curve at half-maximal effect; the source files actives as falling curves though it sought activators and does not explain the sign; nearly all actives have a fitted effect of over 65% in size
Target sequence (P80244 whole entry, looked up): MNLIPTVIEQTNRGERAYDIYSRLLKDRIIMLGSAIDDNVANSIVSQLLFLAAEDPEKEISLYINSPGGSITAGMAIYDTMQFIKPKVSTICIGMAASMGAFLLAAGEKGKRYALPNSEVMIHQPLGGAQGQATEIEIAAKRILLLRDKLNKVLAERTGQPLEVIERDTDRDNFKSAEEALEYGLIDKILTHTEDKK
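ClpP 10 microg/mL final, pH 8 Tris/KCl buffer with BSA, glycerol, Tween-20; compound pinned in; FRET-FV substrate; RT 20 min; Ex320/Em430; ΔFRET vs ADEP 5.8 microM, DMSO, no enzyme.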
* hit, by the source's call; u = inconclusive; x = not tested or not shown. Only some compounds are listed: those with a hit (about 21% of all), similar ones and a draw of the others. Unless noted, calls follow the shape of the dose curve; as a rule, active = well fitted inhibition curve with a large enough effect; inconclusive = small, poorly fitted or top-dose-only effect; inactive = flat fitted curve, though single readings scatter.

SMILES | D3 ag | D3 antag | IL1B secr inh | DT40 TDP1 no CPT | DT40 TDP1 CPT | ClpP mod
CS(=O)(=O)Nc1cccc(NC(=O)c2ccc(-c3ccc(F)c(F)c3)c3ccoc23)c1 | 10.0 | 81.8 | u | u | u | -28.1%
O=C(N/N=C/c1ccco1)c1cc(-c2ccncc2)nc2ccccc12 | -6.2 | -8.9 | 33.7 | 7.31µM* | 7.31µM* | 0.5%
CCCCn1c(SCC(=O)NCc2ccco2)nc2ccccc2c1=O | 1.0 | 4.5 | -8.6 | -22.8% | u | -0.2%
c1ccc(CNc2nc(-c3ccc4c(c3)OCO4)nc3ccccc23)cc1 | x | x | x | u | -2.9% | x
O=C(N/N=C/c1ccncc1)c1cc(C2CC2)nc2ccccc12 | 12.5 | 18.3 | 66.9 | u | -2.9% | x
Cc1ccc(NC2=C(Cl)C(=O)OC2OC(=O)c2ccco2)cc1C (stereo not drawn) | 18.6 | 7.6 | -87.5* | u | u | -1.0%
CN1CCCc2cc(/C=C/c3ccnc4ccccc34)ccc21 | x | x | x | 14.1µM* | 11.2µM* | 0.1%
COCC(C)NC(=O)c1cc2c(ccc3ccccc32)oc1=O (stereo not drawn) | -2.4 | 9.1 | 24.0 | u | u | 4.2%
NC(=O)c1ccc(=O)n(C2OC(CO)C(O)C2O)c1 (stereo not drawn) | -10.7 | -18.1 | -8.0 | -10.5% | u | -11.6%
Cc1ccc2c(c1)N(CCCC(=O)Nc1cccc(C(F)(F)F)c1)C(=O)CO2 | 0.1 | -7.9 | -12.2 | 16.4µM* | u | -4.1%
COC(=O)c1c(S(N)(=O)=O)c2ccccc2n1C | 4.8 | -8.9 | -16.8 | -25.2% | 8.0% | 28.2µM*
O=C1Nc2cc(C(=O)N3CCN(Cc4ccccc4)CC3)ccc2SC1N1CCOCC1 (stereo not drawn) | -5.1 | -28.5 | -18.0 | u | 23.1µM* | -2.5%
CCc1cc(=O)oc2c(C)c(OCC(=O)NCCCn3ccnc3)ccc12 | 5.3 | 13.2 | 9.5 | 2.1% | 0.4% | 4.2%
CN(C)N=Nc1nc2c(c(=O)n(C)c(=O)n2C)n1CC1CO1 (stereo not drawn) | -1.7 | -17.4 | 12.7 | 14.6µM* | 3.66µM* | -1.9%
COc1ccc(/C=N/NC(=O)CCCOc2ccc(Cl)cc2Cl)cc1[N+](=O)[O-] | 1.4 | 15.5 | -5.8 | 16.4µM* | u | 1.0%
O=C(CCCC(=O)NN=Cc1ccc(Cl)cc1Cl)NN=Cc1ccc(Cl)cc1Cl | 1.8 | 11.8 | 5.5 | u | -13.9% | -1.5%
Cc1nc2cccnc2n1-c1cccc(C(=O)N2CCN(c3ccc(Cl)cc3)CC2)c1 | 27.4 | x | x | 2.59µM* | 5.8µM* | -0.3%
C[n+]1ccc(/C=C/c2ccc3c(c2)OCO3)c2ccccc21 | x | x | x | -14.1% | 1.9% | -1.0%
CC1CCN(S(=O)(=O)c2ccc3c(c2)N(CC(=O)NCCN(C)C)C(=O)CO3)CC1 | -12.7 | x | x | x | x | 0.5%
CCOc1ccc(N(CC)C(=O)CSc2n[nH]c(-c3ccccc3)n2)cc1 | 4.5 | x | x | u | u | -1.1%
O=C(O)CSc1nnc(COc2ccccc2)n1-c1ccccc1 | 2.5 | 5.2 | -7.6 | 10.5% | 2.0% | 2.3%
Cc1ccc2cc(C3CC(c4ccco4)=NN3C(=O)CCC(=O)O)c(Cl)nc2c1 (stereo not drawn) | -6.5 | -4.7 | -5.2 | 16.4µM* | u | -1.8%
Clc1ccc(OCc2cn3ccccc3n2)c2ncccc12 | -8.2 | -8.5 | -61.0* | 16.4µM* | 14.6µM* | x
CC(C)(C)c1cc(NCCCn2ccnc2)n2ncc(-c3ccc(Cl)cc3)c2n1 | 9.1 | 14.3 | -86.4* | 18.4µM* | u | 14.1µM*
C[C@H]1CN([C@@H](C)CO)C(=O)c2cccc(NC(=O)Nc3ccc(C(F)(F)F)cc3)c2O[C@@H]1CN(C)C(=O)Nc1ccc(F)cc1 | -12.0 | 1.7 | 0.8 | 5.8µM* | 5.17µM* | 3.5%
SMILES | D3 ag | D3 antag | IL1B secr inh | DT40 TDP1 no CPT | DT40 TDP1 CPT | ClpP mod
C=CC[C@@H](CC(=O)N[C@@H](CO)Cc1ccccc1)C(=O)N[C@@H](COC(=O)[C@@H](CC=C)Cc1ccc(F)cc1)Cc1c[nH]c2ccccc12 | -24.1 | -10.7 | -50.7* | 20.6µM* | 16.4µM* | 4.1%
COc1ccc(C2CCc3cc(OC)c(OC)cc3C2NC=O)cc1OC (stereo not drawn) | -7.2 | -19.5 | 9.4 | u | -15.4% | -17.2%
CCCCN(C(=O)CCN1C(=O)C2CC=CCC2C1=O)c1c(N)n(CCCC)c(=O)[nH]c1=O (stereo not drawn) | 15.2 | 1.1 | 12.1 | -1.4% | 4.0% | 2.3%
Fc1cccc(Cl)c1C1Nc2cccc3cccc(c23)N1 | 7.2 | -4.2 | -5.2 | 20.6µM* | 23.1µM* | 1.2%
COC(=O)c1c(C)sc(-c2c(-c3ccc4c(c3)OCCO4)[nH]c3[nH]c(=O)[nH]c(=O)c23)c1O | 3.0 | x | x | -4.5% | -0.2% | -0.7%
CC(C)c1ccc(-c2nc(C(N)=O)c3c(n2)n(-c2ccc4c(c2)OCO4)c(=O)n3C)cc1 | 4.8 | x | x | x | x | 5.8%
NC(=S)Nc1cc(Cl)cc(Cl)c1 | 7.1 | -2.4 | x | u | u | x
O=C(Cc1ccccc1Cl)Nc1cc(S(=O)(=O)N2CCOCC2)ccc1N1CCOCC1 | -0.1 | 2.4 | -5.6 | -15.4% | -9.3% | -1.5%
COc1ccc2[nH]c(=O)c(C(c3nnnn3C3CCCC3)N3CCN(Cc4ccc5c(c4)OCO5)CC3)cc2c1 (stereo not drawn) | -25.4 | -53.8* | u | u | 25.9µM* | 28.2µM*
COc1ccc(OC(F)(F)F)cc1CC1(C)C(=O)Nc2cccc(Cl)c21 (stereo not drawn) | 3.5 | -10.1 | 0.0 | 14.6µM* | u | 1.6%
CCOC(=O)c1cc(-c2ccccc2)n(CCC(=O)N2CCN(c3ccc(OC)cc3)CC2)c1C | 2.3 | -10.9 | -59.7* | 23.1µM* | 14.6µM* | 0.5%
CC(C)(CSc1ncccn1)NS(=O)(=O)c1ccccc1 | -3.8 | 10.7 | -2.4 | -9.5% | -3.0% | x
COc1ccc(C(=O)CC2(O)C(=O)N(Cc3ccccc3Cl)c3ccccc32)cc1 (stereo not drawn) | 0.7 | x | x | x | x | 0.3%
COc1cccc(NS(=O)(=O)c2ccc3c(c2)N(C)C(=O)CC(=O)N3C)c1 | 5.3 | x | x | -16.9% | -2.7% | 1.0%
N#Cc1cc2sc3nnc(-c4ccncc4)n3c2cc1C#N | 0.0 | 13.5 | -83.3* | 10.3µM* | u | -27.3%
Cc1ccc(S(=O)(=O)N2[C@@H](Cc3ccccc3)CO[C@H]2CC(=O)c2ccc(F)cc2)cc1 | -7.9 | -5.8 | -13.9 | u | 23.1µM* | -6.1%
